The source made the active and inactive calls. Rule for the calls: active = hit-call score of the fitted dose curve at least 0.9, where 1 is the maximum; inactive = score below 0.9.
What was measured:
Details in all cases: mRNA level, 48 h; actives raise or lower the signal
[1] = read-out: growth arrest and DNA damage 45 (GADD45A), GADD45A (gene 1647); test: LTEA_HepaRG_GADD45A: Life Technologies and Expression Analysis (LTEA) Assay for growth arrest and DNA damage 45 (GADD45A) using HepaRG (AID 2283458)
Procedure, shortened: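 Differentiated HepaRG cells were exposed in duplicate for 48 h in serum-free induction medium to 8-point half-log concentrations up to 100 uM in 0.5% DMSO. GADD45A mRNA was measured by TaqMan qRT-PCR, normalized to ACTB, GAPDH and POLR2A, with bidirectional fitting versus DMSO.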

[2] = read-out: Forkhead box O3 (FOXO3), FOXO3 (gene 2309); test: LTEA_HepaRG_FOXO3: Life Technologies and Expression Analysis (LTEA) Assay for Forkhead box O3 (FOXO3) using HepaRG (AID 2283459)
Procedure, shortened: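 HepaRG, 48 h post-dose; 8 conc., half-log from 100 uM, 0.5% DMSO, duplicates; serum-free induction medium. Readout: FOXO3 mRNA, TaqMan qRT-PCR, housekeeping-normalized. Bidirectional curve fit vs DMSO baseline.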

[3] = read-out: ABC Transporter (ABCB1), ABCB1 (gene 5243); test: LTEA_HepaRG_ABCB1: Life Technologies and Expression Analysis (LTEA) Assay for ABC Transporter (ABCB1) using HepaRG (AID 2283460)
Procedure, shortened: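 Expression of ABCB1 was quantified by qRT-PCR against three housekeeping genes after human HepaRG cultures received test chemicals for 48 hours. Concentrations spanned eight half-log steps topping at 100 uM in 0.5% DMSO; gain or loss of signal was fitted relative to vehicle.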

[4] = read-out: growth arrest and DNA damage 45 (GADD45B), GADD45B (gene 4616); test: LTEA_HepaRG_GADD45B: Life Technologies and Expression Analysis (LTEA) Assay for growth arrest and DNA damage 45 (GADD45B) using HepaRG (AID 2283461)
Procedure, shortened: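 Transcript level quantified by Fluidigm TaqMan qRT-PCR with three housekeeping genes for normalization, analyzed for up- or down-regulation against 0.5% DMSO. HepaRG cultures dosed 48 h at eight half-log concentrations up to 100 uM, duplicates.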

[5] = read-out: ABC Transporter (ABCC3), ABCC3 (gene 8714); test: LTEA_HepaRG_ABCC3: Life Technologies and Expression Analysis (LTEA) Assay for ABC Transporter (ABCC3) using HepaRG (AID 2283462)
Procedure, shortened: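 Transcript level by TaqMan qRT-PCR, normalised to three housekeeping genes, fitted in both directions relative to vehicle. Chemicals tested in duplicate at eight half-log concentrations up to 100 uM for 48 h on HepaRG cells (0.5% DMSO).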

[6] = read-out: ABC Transporter (ABCB11), ABCB11 (gene 8647); test: LTEA_HepaRG_ABCB11: Life Technologies and Expression Analysis (LTEA) Assay for ABC Transporter (ABCB11) using HepaRG (AID 2283463)
Procedure, shortened: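 ABCB11 transcript levels are read by Fluidigm TaqMan qRT-PCR after 48 h chemical treatment of human HepaRG cells. Concentrations span 100 uM downward in half-log steps with 0.5% DMSO; gain or loss is fitted against DMSO controls.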

[7] = read-out: ABC Transporter (ABCC2), ABCC2 (gene 1244); test: LTEA_HepaRG_ABCC2: Life Technologies and Expression Analysis (LTEA) Assay for ABC Transporter (ABCC2) using HepaRG (AID 2283464)
Procedure, shortened: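 Endpoint is ABCC2 transcript level from qRT-PCR, normalized to three housekeeping genes and fitted bidirectionally relative to DMSO. Human HepaRG cells received test chemical for 48 h at up to 100 uM (8 points, half-log steps, 0.5% DMSO), duplicate wells.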

[8] = read-out: Broad substrate specificity ATP-binding cassette transporter ABCG2 (Homo sapiens) (UniProt Q9UNQ0); test: LTEA_HepaRG_ABCG2: Life Technologies and Expression Analysis (LTEA) Assay for ABC Transporter (ABCG2) using HepaRG (AID 2283465)
Procedure, shortened: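 Read-out is ABCG2 mRNA induction or loss quantified by qRT-PCR after 48 h chemical treatment of human HepaRG cells, normalized to three housekeeping genes. Concentrations reached 100 uM top in half-log steps; fitting was bidirectional against 0.5% DMSO.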

[9] = read-out: ATP-citrate lyase (ACLY), ACLY (gene 47); test: LTEA_HepaRG_ACLY: Life Technologies and Expression Analysis (LTEA) Assay for ATP-citrate lyase (ACLY) using HepaRG (AID 2283466)
Procedure, shortened: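 HepaRG, 48 h exposure, 8-pt half-log dilutions (top 100 uM), 0.5% DMSO. Readout: ACLY mRNA, TaqMan qRT-PCR, housekeeping-normalized (ACTB/GAPDH/POLR2A). Bidirectional curve fit vs DMSO.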

[10] = read-out: Peroxisomal acyl-coenzyme A oxidase 1 (ACOX1) gene, ACOX1 (gene 51); test: LTEA_HepaRG_ACOX1: Life Technologies and Expression Analysis (LTEA) Assay for Peroxisomal acyl-coenzyme A oxidase 1 (ACOX1) gene using HepaRG (AID 2283467)
Procedure, shortened: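 Measured by qRT-PCR against three housekeeping genes: ACOX1 transcript change in human HepaRG cells after 48 h dosing. Concentrations ran up to 100 uM in half-log steps. Curves were fitted bidirectionally relative to 0.5% DMSO.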

[11] = read-out: Alkaline Phosphatase, Placental (ALPP) gene, ALPP (gene 250); test: LTEA_HepaRG_ALPP: Life Technologies and Expression Analysis (LTEA) Assay for Alkaline Phosphatase, Placental (ALPP) gene using HepaRG (AID 2283468)
Procedure, shortened: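 ALPP transcript level, measured by qRT-PCR and normalized to three housekeeping genes (ACTB, GAPDH, POLR2A), after 48 h dosing of differentiated HepaRG in serum-free induction medium. Top concentration 100 uM with half-log dilutions (8 points, 0.5% DMSO, duplicates); bidirectional fitting relative to DMSO.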

[12] = read-out: Bcl-2 (BAD) gene, BAD (gene 572); test: LTEA_HepaRG_BAD: Life Technologies and Expression Analysis (LTEA) Assay for Bcl-2 (BAD) gene using HepaRG (AID 2283469)
Procedure, shortened: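 BAD transcript change, measured by qRT-PCR against three housekeeping genes and fitted in both directions relative to 0.5% DMSO, after 48 h chemical treatment of human HepaRG liver cells at concentrations up to 100 uM.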

[13] = read-out: Bcl-2 (BAX) gene, BAX (gene 581); test: LTEA_HepaRG_BAX: Life Technologies and Expression Analysis (LTEA) Assay for Bcl-2 (BAX) gene using HepaRG (AID 2283470)
Procedure, shortened: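 Differentiated human HepaRG cells, plated 48 h then switched to serum-free induction medium, were exposed 48 h to 8 half-log concentrations up to 100 uM in 0.5% DMSO; BAX mRNA measured by qRT-PCR, normalized to ACTB, GAPDH, POLR2A.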

[14] = read-out: adenosine kinase (ADK) gene, ADK (gene 132); test: LTEA_HepaRG_ADK: Life Technologies and Expression Analysis (LTEA) Assay for adenosine kinase (ADK) gene using HepaRG (AID 2283471)
Procedure, shortened: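 ADK expression quantified by qRT-PCR, normalised to three housekeeping genes, after 48 h exposure of HepaRG cells to eight concentrations (top 100 uM, half-log steps, duplicate, 0.5% DMSO). Up- or down-regulation fitted relative to vehicle.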

[15] = read-out: Alpha-fetoprotein (AFP) gene, AFP (gene 174); test: LTEA_HepaRG_AFP: Life Technologies and Expression Analysis (LTEA) Assay for Alpha-fetoprotein (AFP) gene using HepaRG (AID 2283472)
Procedure, shortened: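 Human HepaRG cells plated 48 h, then switched to serum-free induction medium and exposed in duplicate for 48 h to 8-point half-log series from 100 uM in 0.5% DMSO. AFP mRNA by qRT-PCR, normalized to ACTB, GAPDH, POLR2A; bidirectional fit versus DMSO.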

BCL2L11 (gene 10018) = test: LTEA_HepaRG_BCL2L11: Life Technologies and Expression Analysis (LTEA) Assay for Bcl-2 (BCL2L11) gene using HepaRG (AID 2283473)
Procedure, shortened: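 BCL2L11 transcript levels are measured by Fluidigm qRT-PCR, normalized to three housekeeping genes. HepaRG cultures were plated 48 h, then treated 48 h with test chemical (top 100 uM, half-log, 0.5% DMSO vehicle); curves were fitted bidirectionally against DMSO.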

[16] = read-out: Bcl-2 (BID) gene, BID (gene 637); test: LTEA_HepaRG_BID: Life Technologies and Expression Analysis (LTEA) Assay for Bcl-2 (BID) gene using HepaRG (AID 2283476)
Procedure, shortened: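 Differentiated HepaRG cells in serum-free induction medium were exposed in duplicate for 48 h to eight half-log concentrations up to 100 uM in 0.5% DMSO. BID mRNA was quantified by qRT-PCR, normalized to ACTB, GAPDH and POLR2A.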

Caspase-3 (Homo sapiens) = Caspase-3 (Homo sapiens) (UniProt P42574); test: LTEA_HepaRG_CASP3: Life Technologies and Expression Analysis (LTEA) Assay for cysteine-aspartic acid protease (CASP3) using HepaRG (AID 2283477)
Chain of Caspase-3 (Homo sapiens) (P42574 whole entry, looked up): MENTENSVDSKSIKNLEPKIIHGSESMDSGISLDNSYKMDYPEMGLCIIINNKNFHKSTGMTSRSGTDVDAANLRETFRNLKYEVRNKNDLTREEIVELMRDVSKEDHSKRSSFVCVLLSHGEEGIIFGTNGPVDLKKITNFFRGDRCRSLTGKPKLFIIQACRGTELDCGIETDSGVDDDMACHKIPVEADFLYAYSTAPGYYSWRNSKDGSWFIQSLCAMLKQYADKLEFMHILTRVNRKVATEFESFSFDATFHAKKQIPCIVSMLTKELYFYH
Procedure, shortened: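 Expression of CASP3 was quantified by TaqMan qRT-PCR against three housekeeping genes (ACTB, GAPDH, POLR2A), bidirectionally versus 0.5% DMSO. HepaRG cultures received compounds in duplicate, top 100 uM with half-log steps, for 48 h in serum-free induction medium.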

[17] = read-out: Apolipoprotein A-V (APOA5) gene, APOA5 (gene 116519); test: LTEA_HepaRG_APOA5: Life Technologies and Expression Analysis (LTEA) Assay for Apolipoprotein A-V (APOA5) gene using HepaRG (AID 2283474)
Procedure, shortened: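 APOA5 transcript levels were quantified by qRT-PCR, normalized to three housekeeping genes, after 48 h chemical treatment of HepaRG cells (8 points, 100 uM maximum, half-log steps, 0.5% DMSO). Curves fitted in both directions against vehicle.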

[18] = read-out: Apoptosis regulator Bcl-2 (Homo sapiens) (UniProt P10415); test: LTEA_HepaRG_BCL2: Life Technologies and Expression Analysis (LTEA) Assay for Bcl-2 gene using HepaRG (AID 2283475)
Procedure, shortened: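 Differentiated HepaRG cells in serum-free induction medium were exposed for 48 h to eight half-log concentrations up to 100 uM in 0.5% DMSO, in duplicate. BCL2 mRNA was quantified by TaqMan qRT-PCR normalised to ACTB, GAPDH and POLR2A, with bidirectional fitting versus DMSO.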

Measured: AC50

Chain of Broad substrate specificity ATP-binding cassette transporter ABCG2 (Homo sapiens) (Q9UNQ0 whole entry, looked up): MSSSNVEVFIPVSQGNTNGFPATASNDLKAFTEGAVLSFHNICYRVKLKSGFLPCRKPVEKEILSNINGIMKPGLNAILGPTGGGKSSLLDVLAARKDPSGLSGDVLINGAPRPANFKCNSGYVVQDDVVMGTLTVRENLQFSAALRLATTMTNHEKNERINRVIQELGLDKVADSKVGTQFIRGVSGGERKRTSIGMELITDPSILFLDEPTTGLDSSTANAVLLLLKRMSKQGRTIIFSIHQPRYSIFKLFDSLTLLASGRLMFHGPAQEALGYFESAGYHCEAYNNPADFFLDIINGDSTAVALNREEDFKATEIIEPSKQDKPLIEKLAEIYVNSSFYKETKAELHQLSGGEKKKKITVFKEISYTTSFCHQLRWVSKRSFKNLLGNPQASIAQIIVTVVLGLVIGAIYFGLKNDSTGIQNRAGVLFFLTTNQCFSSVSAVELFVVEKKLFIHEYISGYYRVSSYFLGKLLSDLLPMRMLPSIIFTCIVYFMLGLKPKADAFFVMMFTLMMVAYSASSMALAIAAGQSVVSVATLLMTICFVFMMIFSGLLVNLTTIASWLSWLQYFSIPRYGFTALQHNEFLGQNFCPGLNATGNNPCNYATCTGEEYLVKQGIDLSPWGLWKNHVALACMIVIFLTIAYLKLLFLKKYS
Chain of Apoptosis regulator Bcl-2 (Homo sapiens) (P10415 whole entry, looked up): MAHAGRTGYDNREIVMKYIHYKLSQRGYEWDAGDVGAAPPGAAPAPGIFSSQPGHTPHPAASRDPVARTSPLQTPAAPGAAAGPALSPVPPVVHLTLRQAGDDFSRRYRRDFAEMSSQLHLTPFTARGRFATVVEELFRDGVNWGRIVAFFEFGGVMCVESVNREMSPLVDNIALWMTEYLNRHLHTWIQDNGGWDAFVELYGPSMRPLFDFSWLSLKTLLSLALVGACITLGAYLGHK

O=C1OC(c2ccc(O)cc2)(c2ccc(O)cc2)c2ccccc21
active: [2] 50 µM | [6] 69.8 µM | [8] 79.2 µM | [10] 50 µM | [15] 77.4 µM
not listed: [17] | [18]
inactive: all other assays above

CC(N)=O
active: [1] 0.256 µM | [16] 0.321 µM
inactive: all other assays above

C=CCCCCCCCCCCCC
inactive: all assays above

C#CC(O)C(CC)CCCC (centres undefined)
not listed: [17] | [18]
inactive: all other assays above

CCC(C)N(C)C(=O)c1cc2ccccc2c(-c2ccccc2Cl)n1 (centres undefined)
active: [3] 5.38 µM | [7] 7.48 µM | [8] 4.44 µM | [15] 31.8 µM | BCL2L11 (gene 10018) 31.8 µM
not listed: [13]
inactive: all other assays above

NC1CCCCC1
not listed: [17]
inactive: all other assays above

From PubChem BioAssay (EPA / NIEHS)
